Screens deposited in PubChem BioAssay by National Center for Advancing Translational Sciences (NCATS).
Rows were chosen to be rich in hits. Some 2.1% of all compounds tested hit in one or more screens of this group.
FUS yeast rescue – rescues growth of FUS-expressing yeast. S. cerevisiae FUS-expressing, growth rescue, OD600, 24 h. Potency, µM (doses to about 76.6 µM), most hits filed as activators. 0.24% of 390,000 active;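 note: plate controls were DMSO vehicle for no effect and reference control for full effect; nearly all actives have a fitted effect of over 55% in size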
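Steps: raffinose overnight preculture; dilution to OD 0.005 in 2% galactose minimal medium; compound addition (concentration series); 24hr at 30C, 99% humidity; absorbance read at 600 nm.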
TDP43 rescue – TDP-43 toxicity inhibition in yeast | TDP-43 expressing yeast growth rescue, BacTiter-Glo, 24 h | Potency, µM (highest dose often 46.1 µM), inactives show top-dose growth rescue (activation), usual class: activators | 1.8% of 410,000 active | AID 652104; note: % of control where 0% means no effect; nearly all actives have a fitted effect of over 50% in size
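Yeast expressing TDP-43 (pregrown in raffinose, seeded at OD600=0.02 in galactose medium) exposed to compounds 24 hr at 30 deg C. Growth read by BacTiter-Glo luminescence; rescue of toxicity appears as increased signal.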
Abeta yeast res – A-beta toxicity reversal in yeast | yeast expressing A-beta42, growth rescue, OD600, 48 h; response scale: 0% DMSO, 100% iron-clioquinol control | Potency, µM (titrated, usually from 46.1 µM), actives largely listed as activators | 0.063% of 410,000 active | AID 1347071; note: nearly all actives have a fitted effect of over 55% in size
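Yeast A-beta toxicity model in growth medium with pinned compounds, 48 h at 30 C; growth read as absorbance at 600 nm. Normalized to FeCl3/clioquinol equimolar mix (positive) and DMSO (negative).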
aSyn rescue – inhibitors of alpha-synuclein toxicity in yeast | Yeast expressing alpha-synuclein, growth rescue, BacTiter-Glo, 24 h | Potency, µM (titrated, usually from 46.1 µM), for inactives: at the top dose growth rescue (activation), hits mostly activators | 0.14% of 370,000 active; note: % of control where 0% means no effect; nearly all actives have a fitted effect of over 65% in size
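Readout is rescue of growth in alpha-synuclein-expressing yeast, so inhibitors of toxicity appear as activators. Growth after 24 hr at 30 deg C in galactose medium is quantified by luminescence.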
* = called active by the depositor; i = inactive; u = inconclusive; x = no result shown; ! = not active in a repeat; [ ] = dose if it differs, or a comment. Calls come from the whole dose curve; as a rule, active = well fitted curve in the direction sought with a large enough effect; inconclusive = small, poorly fitted or top-dose-only effect, or another doubt; inactive = no such curve, though single readings can be large; an effect the other way counts as inactive or inconclusive. Potency is the fitted concentration of half-maximal effect.

SMILES	FUS yeast rescue	TDP43 rescue	Abeta yeast res	aSyn rescue
CCN(CC)C(=O)CC[C@H]1CC[C@]2(CCCN(C3CCCCC3)C2)O1	i	x	x	x
Oc1ccccc1C1C=C(c2ccc3c(c2)OCO3)NC(c2ccc(Br)cc2)N1 (stereo unspecified)	x	x	x	2.0%
COC(=O)c1ccccc1NC(=S)NC(=O)c1ccc(C)cc1	x	20µM*	i	-18.3%
COc1cccc(CCNC(=O)c2cnc3sc(N4CCCCCC4)nn3c2=O)c1	i	0.0%	i	x
CC1(C)SC2c3ccccc3C(=O)N2[C@@H]1C(=O)NC1CC1 (stereo partly specified)	i	1.26µM*	i	-4.6%
COc1ccc(Br)c(C(=O)OCC(=O)NC2CCCCCC2)c1	i	22.4µM*	i	16.2%
O=C(CCCc1nc(-c2ccc(Cl)cc2)no1)Nc1cccnc1	i	15.8µM*	i	u
Cc1nnc(NC(=O)Cc2ccc(OCc3c(C)noc3C)cc2)s1	14.1µM*	-5.6%	i	-2.3%
COc1c(C)cc(Br)cc1C(=O)Nc1cccc(-c2nc3ncccc3o2)c1	i	12.6µM*	i	0.9%
Fc1ccc(/C=N/n2c(C3CCCCC3)n[nH]c2=S)cc1	i	u	12.6µM*	-11.4%
CC(C)C[C@H]1COc2cc(Br)ccc2S(=O)(=O)N1Cc1cn(CCC2OCCO2)nn1	i	x	x	x
COC(=O)C[C@H]1CC[C@H]2[C@H](COc3ccc(NC(=O)Nc4ccccc4F)cc3C(=O)N2C)O1	i	x	x	x
O=C1NC(Cc2ccccc2)C(=O)N1Cc1ccccc1 (stereo unspecified)	i	9.4%	i	-4.0%
Cc1cccc(NC(=O)CN2C(=O)N/C(=C/c3ccc(C)s3)C2=O)c1	x	-7.5%	i	-3.4%
O=[N+]([O-])c1ccccc1S(=O)(=O)N1CCN(c2nc(-c3cccs3)nc3ccccc23)CC1	x	x	x	-4.5%
O=C1CC(c2ccccc2)Cc2[nH]c(=O)c(C(=O)O)cc21 (stereo unspecified)	x	x	x	-13.1%
COc1ccc(CN2C(=O)[C@@](O)(c3cccn3C)c3cc(Br)ccc32)cc1	i	x	x	x
COc1ccc(/C=N/n2c(SC)nnc2-c2ccccc2)cc1C	i	15.8µM*	i	4.1%
CN(C)c1ccc(NC(=O)CN2CCN(CC(=O)Nc3ccc(Br)cc3)CC2)cc1	i	-1.5%	i	x
CCCCC/C=C/C1=CC(=O)C[C@H](c2ccc(OC)c(OC)c2)C1	u	35.5µM*	i	u
Cc1cc(C)c2sc(NC(=O)C3=COCCO3)nc2c1	u	17.8µM*	i	-2.1%
Cc1ccc(NC(=O)c2cc(S(=O)(=O)NCCC3=CCCCC3)ccc2F)cc1	x	22.4µM*	i	9.1%
Cc1cccc(NC(=S)NCc2ccc3c(c2)OCO3)c1	i	17.8µM*	i	-1.2%
COC(=O)C1(C)CCCC2(C)c3cc(OC)ccc3C(=O)C(Br)C12 (stereo unspecified)	u	25.1µM*	i	-3.5%
CC(=O)N1c2ccccc2Oc2cc3ccccc3cc21	i	12.6µM*	i	8.9%
SMILES	FUS yeast rescue	TDP43 rescue	Abeta yeast res	aSyn rescue
CCc1nc2nc(C)cc(Nc3cccc(C)c3C)n2n1	i	28.3%	i	x
COCc1cc(OC)nc(-c2csc(C)n2)n1	i	23.8%	15.8µM*	4.0%
COc1ccc(-c2nn(-c3ccc(C)cc3)c3c2cnc2ccc(C)cc23)cc1OC	i	22.2%	i	x
O=S1(=O)C=CCN1Cc1cn(Cc2cccc(Cl)c2)nn1	i	x	x	x
COc1ccc(Cl)c2sc(NC(=O)C3=COCCO3)nc12	i	-10.9%	i	-0.8%
COC(=O)Cn1ccc2cc(S(=O)(=O)N3CCCCCC3)ccc21	i	15.8µM*!	i	11.5%
O=[N+]([O-])c1ccc(Oc2ccc(S(=O)(=O)Nc3ccccc3)cc2)cc1	i	2.82µM*	i	3.2%
COc1ccc([C@H]2CC(=O)C=C(c3cccc(Cl)c3)C2)cc1OC	i	22.4µM*	i	10.1%
O=C1CSC(c2ccccc2F)N1c1cc(Cl)ccc1O (stereo unspecified)	i	20.4%	i	14.5%
